In PubChem BioAssay AID1956 (SRMLSC, 2009) one finds fold increase and outcome data, which are given here for 53 compounds.

The whole screen tested about 220,000 compounds, of which about 10 (0.005%) were called active. No stated cut-off is given here; in the data, active means maximum fold increase above about 1.5; inconclusive means no clear call, values can overlap the other calls; inactive means below that; tested in PC3 cells. Not all results are given here.

A short description of the test: compounds boosting herpes simplex virus growth – fold increase, host cell viability (AID 1956). Conditions: HSV replication augmentation in cells; fold increase: measured here: primary screen fold increase 10 uM, at 10 µM, stronger effect = higher value; maximum fold increase: at 0.098 µM, stronger effect = higher value; viability: measured here: host cell viability series, at 25 µM, stronger effect = lower value.
As for `CC(C)n1c(=S)[nH]c2cc(C(F)(F)F)ccc21`, the fold increase was 1.02 and the compound was called inactive.

Take `COc1cccc(Nc2nnc(SCC(=O)N3CC(=O)Nc4ccccc43)s2)c1`: the fold increase is 1 and the call was inactive.

Regarding `CCc1nnc(SCc2cccc(F)c2)nc1CC`, the fold increase was 1.19 and the result was inactive.

As to `CC1(C)CC[C@]2(C(=O)O)CC[C@]3(C)C(=CCC4[C@@]5(C)CC[C@H](O)C(C)(C)C5[C@H](O)C[C@]43C)[C@@H]2C1` (stereo partly specified), the fold increase came out at 0.82 and the compound was called inactive.

Take `COC(C[C@@H](O)C[C@@H](O)[C@H](C)OCc1ccccc1)OC`: the fold increase was 1.01 and the outcome was inactive.

On to `COC(=O)c1cc(=O)n(-c2c(Cl)cc(C(F)(F)F)cc2Cl)[nH]1`, for which the fold increase was determined as 0.98 and the result was inactive.

For the compound `S=c1[nH]nc(-c2cc(-c3ccccc3)n[nH]2)n1/N=C/c1c2ccccc2cc2ccccc12`, the fold increase is 0.83 and the result was inactive.

As for `Cc1cc(C)nc(NC(=O)/C=C/c2ccc(Cl)cc2)n1`, the fold increase worked out at 0.99 and the result was inactive.

On to `S=C(NNC(=S)NC1CC2C=CC1C2)NC1CC2C=CC1C2` (stereo unspecified), for which the fold increase is 0.93 and the result was inactive.

As for `CCCCN1C(N)=NC[C@@H]1CC1CCCCC1`, the fold increase came out at 0.8 and the compound was classed as inactive.

Regarding `C=CCC1(C(=O)N(C)Cc2ccccc2)CCN(C(=O)OC(C)(C)C)CC1`, the fold increase stood at 0.96 and the compound was called inactive.

Regarding `NC(=O)C1=C[C@@H](c2csc3ccccc23)C[C@@H](OCc2ccc(CO)cc2)O1`, the fold increase was found to be 0.78 and the compound was called inactive.

Consider `COC(C[C@H](O)CC(=O)[C@@H](C)OCc1ccccc1)OC`, for which the fold increase was 0.76 and the call was inactive.

On to `CCCOc1ccc(Cl)cc1Nc1nc(NCCO)nc(N2CCCC2)n1`, for which the fold increase was 0.59 and the outcome was inactive.

Consider `CC1(c2nnc(-c3ccncc3)o2)CC(c2cccnc2)=NO1` (stereo unspecified), for which the fold increase was found to be 0.69 and the compound was called inactive.

Consider `Cc1cc(Cl)ccc1NNC(=O)c1snnc1C`, for which the fold increase amounted to 1.06 and the outcome was inactive.

With `CCC1(CC)C(=O)C2=C3C1[C@H](C(=O)OC)C=C(C(=O)OC)C[C@H]3[C@H]1C(=O)N(Cc3ccccc3)C(=O)[C@H]1[C@H]2C` (stereo partly specified), the fold increase is 0.96 and the outcome was inactive.

Turning to `CCC(C)N1C(=S)SC(C)(C)C1N(O)C(=O)NC1CCCCC1` (stereo unspecified), the fold increase worked out at 0.99 and the call was inactive.

Regarding `NC(=O)CC(NC(=O)Cc1cccc2ccccc12)c1ccc(NCc2cc(F)ccc2F)c([N+](=O)[O-])c1` (stereo unspecified), the fold increase is 0.77 and the outcome was inactive.

Consider `CC1(C)C=Cc2c(ccc3c2OC[C@@H](c2ccc(O)cc2O)C3)O1`, for which the fold increase came to 0.67 and the outcome was inactive.

For the compound `Nc1nc(O)c(CC(=O)O)s1`, the fold increase came to 1.21 and the result was inactive.

For `Clc1ccc2nc(-c3ccccc3)nc(C(Cl)Cl)c2c1`, the fold increase worked out at 0.64 and the call was inactive.

Take `CCCCN1C(N)=NC[C@@H]1Cc1ccccc1`: the fold increase came out at 0.87 and the call was inactive.

As for `Cc1nnc(SC(C(=O)c2ccccc2)c2ccccc2)[nH]c1=O` (stereo unspecified), the fold increase came to 0.88 and the call was inactive.

For the compound `CN1CCc2nc(SC(C(=O)O)c3ccccc3)c(C#N)c(-c3cccs3)c2C1` (stereo unspecified), the fold increase turned out to be 0.99 and the compound was classed as inactive.

Take `C/C(=N\Nc1cccc(C(=O)O)c1)c1ccc2c(c1)Nc1ccccc1S2`: the fold increase came out at 1.22 and the compound was called inactive.

Regarding `O=C(NCc1ccccc1)c1onc(CSc2ccncc2)c1C(=O)NCc1ccccc1`, the fold increase came out at 0.71 and the call was inactive.

Turning to `O=C(N/N=C\c1cc(Br)c(Br)o1)C1COc2ccccc2O1` (stereo unspecified), the fold increase turned out to be 1.28 and the outcome was inactive.

As to `CC(C)c1cc(CN2CCOCC2)cc(C(C)C)c1O`, the fold increase came to 1.06 and the compound was called inactive.

As to `CC(C)=CCc1c(O)c(CC=C(C)C)c2occ(-c3ccc(O)cc3)c(=O)c2c1O`, the fold increase worked out at 0.74 and the compound was called inactive.

On to `CN(C)CCCN(Cc1cc2cc3c(cc2[nH]c1=O)OCCO3)C(=O)NC1CCCCC1`, for which the fold increase was found to be 0.89 and the result was inactive.

As for `C/C(CC(C)C)=N\Oc1nc(C)cc(C)n1`, the fold increase was determined as 0.9 and the outcome was inactive.

Turning to `COc1ccc(Nc2cc(=O)n(-c3ccccc3)c3c2c(=O)n(C)c(=O)n3C)cc1`, the fold increase turned out to be 1.09 and the compound was called inactive.

Consider `NC(=O)C1=C[C@@H](c2ccc3c(c2)OCO3)C[C@@H](OCCCCO)O1`, for which the fold increase came to 0.58 and the compound was classed as inactive.

For the compound `O=C(NCC1CC1)c1onc(CSc2ccccc2)c1C(=O)NCC1CC1`, the fold increase was 1.02 and the result was inactive.

Turning to `Cc1ccc(S(=O)(=O)N2CCN(C(=O)COC(=O)c3c(C)noc3C)CC2)c(C)c1`, the fold increase worked out at 0.83 and the call was inactive.

Regarding `COc1ccc(CN2CC[C@H]3C=CC[C@@H](C(=O)N4CCOCC4)[C@H]3C2=O)cc1OC`, the fold increase worked out at 0.78 and the outcome was inactive.

Take `Brc1ccc(-c2n(-c3ccccn3)c3ccccc3[n+]2-c2ccccn2)cc1`: the fold increase was 1.03 and the compound was called inactive.

Regarding `Cc1[nH]n(C)c(=O)c1N=Nc1ccc(S(C)(=O)=O)cc1`, the fold increase was determined as 1.01 and the compound was called inactive.

`O=C(CC(c1ccccc1)c1cc(Cl)ccc1O)NCCN1CCOCC1` (stereo unspecified): the fold increase is 0.85 and the compound was called inactive.

In the case of `COC(=O)c1c(-c2ccsc2)oc2ccc(-c3cc(OC)c(OC)c(OC)c3)cc12`, the fold increase came out at 1.05 and the result was inactive.

In the case of `Cc1cccc(NC(=O)c2ccc([N+](=O)[O-])o2)c1`, the fold increase was determined as 0.66 and the call was inactive.

In the case of `C=CC1C(OC2OC(CO)C(O)C(O)C2O)OC=C(C(=O)OC)C1CC1CC(=O)CC(CC(=O)CCc2ccc(O)cc2)O1` (stereo unspecified), the fold increase was determined as 1.03 and the outcome was inactive.

Turning to `O=C(N/N=C/c1cccc2cccnc12)[C@H]1C[C@@H]1c1ccccc1`, the fold increase was determined as 0.97 and the call was inactive.

For `COCCn1c(SCC(=O)c2[nH]c(C)c(C(C)=O)c2C)nc2ccccc2c1=O`, the fold increase is 0.86 and the call was inactive.

Consider `CC#CC[N+](C)(C)CCCCCC`, for which the fold increase was found to be 1.26 and the outcome was inactive.

In the case of `O=C(NCc1ccccc1)C1=C[C@@H](c2ccccc2)C[C@@H](OCCCCO)O1`, the fold increase amounted to 0.94 and the compound was classed as inactive.

As to `O=C(COc1ccc([N+](=O)[O-])cc1Cl)Nn1cnnc1`, the fold increase was 0.85 and the call was inactive.

As for `COc1ccc(/C=C/C(=O)Nc2ccc(C)cc2)cc1S(=O)(=O)N1CCOCC1`, the fold increase was 0.88 and the compound was classed as inactive.

As for `CC1(C)S[C@@H]2[C@H](NC(=O)COc3ccccc3)C(=O)N2C1C(=O)OCc1ccccc1` (stereo partly specified), the fold increase was determined as 0.86 and the outcome was inactive.

For the compound `NC(=O)c1nnsc1-c1ccc(-c2snnc2C(N)=O)cc1`, the fold increase was 0.97 and the outcome was inactive.

As for `O=[N+]([O-])C(=c1ccc2c(c1)N1C3=C(CCCC3)CC3CCCCC31N=2)[N+](=O)[O-]` (stereo unspecified), the fold increase is 1.07 and the compound was classed as inactive.

Turning to `Cc1ccc(-c2nc(SCC(=O)Nc3ccccc3OC(F)F)c3c(C)c(C(=O)O)sc3n2)cc1`, the fold increase was 0.92 and the call was inactive.
